# Assay results: PubChem BioAssay (NCATS)
# Inconclusive results are not listed. A call without a number means that no potency is given here. Active and inactive are the calls of the source. Calls follow the shape of the dose curve; as a rule, active = well fitted inhibition curve with a large enough effect; inconclusive = small, poorly fitted or top-dose-only effect; inactive = flat fitted curve, though single readings scatter.
# Assays:
# Experiment in all cases: qHTS profiling for inhibitors of Plasmodium falciparum proliferation (AID 504749); also: nearly all actives have a fitted effect of over 60% in size
# Details in all cases: P. falciparum in erythrocytes, SYBR Green DNA, 72 h; series mostly up to 28.7 µM
# CP237 = tested on: CP237
# In short: (§1)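 P. falciparum-infected erythrocytes (0.3% parasitemia, 2.5% hematocrit) incubated with compound 72 h at 37 C, 5% CO2. Parasite DNA detected by SYBR Green after lysis, overnight at room temperature; normalised to 0.29 uM artemisinin and DMSO.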
# CP238 = tested on: CP238
# In short: as §1
# CP247 = tested on: CP247
# In short: as §1
# CP250 = tested on: CP250
# In short: as §1
# CP252 = tested on: CP252
# In short: as §1
# CP256 = tested on: CP256
# In short: as §1
# CP260 = tested on: CP260
# In short: as §1
# CP262 = tested on: CP262
# In short: as §1
# CP265 = tested on: CP265
# In short: as §1
# CP266 = tested on: CP266
# In short: as §1
# CP268 = tested on: CP268
# In short: as §1
# CP269 = tested on: CP269
# In short: as §1
# CP286 = tested on: CP286
# In short: as §1
# CP291 = tested on: CP291
# In short: as §1
# CP297 = tested on: CP297
# In short: as §1
# CP305 = tested on: CP305
# In short: as §1
# CP315 = tested on: CP315
# In short: as §1
# CP325 = tested on: CP325
# In short: as §1
# CP329 = tested on: CP329
# In short: as §1
# CP335 = tested on: CP335
# In short: as §1
# Potency is read from the fitted curve at half-maximal effect.
Structure (SMILES),Potency (CP237),Potency (CP238),Potency (CP247),Potency (CP250),Potency (CP252),Potency (CP256),Potency (CP260),Potency (CP262),Potency (CP265),Potency (CP266),Potency (CP268),Potency (CP269),Potency (CP286),Potency (CP291),Potency (CP297),Potency (CP305),Potency (CP315),Potency (CP325),Potency (CP329),Potency (CP335)
CC(=O)Nc1ccc(CC(=O)O)cc1,inactive,inactive,inactive,inactive,inactive,inactive,inactive,inactive,inactive,inactive,inactive,inactive,inactive,inactive,inactive,inactive,inactive,inactive,inactive,inactive
CCc1oc2ccccc2c1C(=O)c1cc(Br)c(O)c(Br)c1,inactive,inactive,inactive,inactive,inactive,inactive,inactive,inactive,inactive,inactive,inactive,inactive,inactive,inactive,inactive,inactive,inactive,inactive,inactive,inactive
CC(=O)OC[C@H]1O[C@@H](n2ncc(=O)[nH]c2=O)[C@H](OC(C)=O)[C@@H]1OC(C)=O,inactive,inactive,inactive,inactive,inactive,inactive,inactive,inactive,inactive,inactive,inactive,inactive,inactive,inactive,inactive,inactive,inactive,inactive,inactive,inactive
CC(=O)Oc1ccc(C)cc1,inactive,inactive,inactive,inactive,inactive,inactive,inactive,inactive,inactive,inactive,inactive,inactive,inactive,inactive,inactive,inactive,inactive,inactive,inactive,inactive
Cc1c[nH]c2ccccc12,inactive,inactive,inactive,inactive,inactive,inactive,inactive,inactive,inactive,inactive,inactive,inactive,inactive,inactive,inactive,inactive,inactive,inactive,inactive,inactive
O=C(O)C(Cc1cc(I)c(O)c(I)c1)c1ccccc1 (centres undefined),inactive,inactive,inactive,inactive,inactive,inactive,inactive,inactive,inactive,inactive,inactive,inactive,inactive,inactive,inactive,inactive,inactive,inactive,inactive,inactive
OC1C(O)C(O)C(O)C(O)C1O (centres undefined),inactive,inactive,inactive,inactive,inactive,inactive,inactive,inactive,inactive,inactive,inactive,inactive,inactive,inactive,inactive,inactive,inactive,inactive,inactive,inactive
CC(C)=CCOc1ccc(/C=C/C(=O)c2ccc(OCC=C(C)C)cc2OCC(=O)O)cc1,inactive,inactive,inactive,inactive,inactive,inactive,inactive,inactive,inactive,inactive,inactive,inactive,inactive,inactive,inactive,inactive,inactive,inactive,inactive,–
C/C=C/c1ccc(O)c(OC)c1,inactive,inactive,inactive,inactive,inactive,inactive,inactive,inactive,inactive,inactive,inactive,inactive,inactive,inactive,inactive,inactive,inactive,inactive,inactive,inactive
CCCCCCCCCCCCCC[N+](C)(C)Cc1ccccc1,5.62 µM (active),7.08 µM (active),5.62 µM (active),11.2 µM (active),7.94 µM (active),7.94 µM (active),5.01 µM (active),4.26 µM (active),8.91 µM (active),10.7 µM (active),6.75 µM (active),4.78 µM (active),3.16 µM (active),4.78 µM (active),5.36 µM (active),5.36 µM (active),10.7 µM (active),5.36 µM (active),4.78 µM (active),4.78 µM (active)
COc1cc(NS(=O)(=O)c2ccc(N)cc2)ncn1,inactive,inactive,inactive,inactive,inactive,inactive,inactive,inactive,inactive,inactive,inactive,inactive,inactive,inactive,inactive,inactive,inactive,inactive,inactive,inactive
C=C[C@@]1(C)CC(=O)[C@]2(O)[C@@]3(C)[C@@H](O)CCC(C)(C)[C@@H]3[C@H](O)[C@H](OC(C)=O)[C@@]2(C)O1,inactive,inactive,inactive,inactive,inactive,inactive,inactive,inactive,inactive,inactive,inactive,inactive,inactive,inactive,inactive,inactive,inactive,inactive,inactive,inactive
C#C[C@]1(O)CC[C@H]2[C@@H]3CCc4cc(OC)ccc4[C@H]3CC[C@@]21C,inactive,inactive,inactive,inactive,inactive,inactive,inactive,inactive,inactive,inactive,inactive,inactive,inactive,inactive,inactive,inactive,inactive,inactive,inactive,inactive
NCCNC(=O)c1ccc(Cl)cn1,inactive,inactive,inactive,inactive,inactive,inactive,inactive,inactive,inactive,inactive,inactive,inactive,inactive,inactive,inactive,inactive,inactive,inactive,inactive,inactive
CCOc1cc(OCC)c(C(=O)CCC(=O)O)cc1OCC,inactive,inactive,inactive,inactive,inactive,inactive,inactive,inactive,inactive,inactive,inactive,inactive,inactive,inactive,inactive,inactive,inactive,inactive,inactive,inactive
NS(=O)(=O)Cc1noc2ccccc12,inactive,inactive,inactive,inactive,inactive,inactive,inactive,inactive,inactive,inactive,inactive,inactive,inactive,inactive,inactive,inactive,inactive,inactive,inactive,inactive
CCCCCCCC/C=C\CCCCCCCCN,inactive,inactive,inactive,inactive,inactive,inactive,inactive,inactive,inactive,inactive,inactive,inactive,inactive,inactive,inactive,inactive,inactive,inactive,inactive,inactive
NC(=O)n1c(O)c(C(=O)c2cccs2)c2cc(Cl)ccc21,inactive,inactive,inactive,inactive,inactive,inactive,inactive,inactive,inactive,inactive,inactive,inactive,inactive,inactive,inactive,inactive,inactive,inactive,inactive,inactive
CC(=O)Nc1ncc([N+](=O)[O-])s1,inactive,inactive,inactive,inactive,inactive,inactive,inactive,inactive,inactive,inactive,inactive,inactive,inactive,inactive,inactive,inactive,inactive,inactive,inactive,inactive
CCc1oc2ccccc2c1C(=O)c1cc(I)c(O)c(I)c1,inactive,inactive,inactive,inactive,inactive,inactive,inactive,inactive,inactive,inactive,inactive,inactive,inactive,inactive,inactive,inactive,inactive,inactive,inactive,inactive
NC(=O)c1ccccc1O,inactive,inactive,inactive,inactive,inactive,inactive,inactive,inactive,inactive,inactive,inactive,inactive,inactive,inactive,inactive,inactive,inactive,inactive,inactive,inactive
COc1ccc(-c2cc(C(F)F)nn2-c2ccc(S(N)(=O)=O)cc2)cc1F,inactive,inactive,inactive,inactive,inactive,inactive,inactive,inactive,inactive,inactive,inactive,inactive,inactive,inactive,inactive,inactive,inactive,inactive,inactive,inactive
Cl/C(=C\n1cncn1)c1ccc(Cl)cc1Cl,inactive,inactive,inactive,inactive,inactive,inactive,inactive,inactive,inactive,inactive,inactive,inactive,inactive,inactive,inactive,inactive,inactive,inactive,inactive,inactive
N#CCC(=O)NN,inactive,inactive,inactive,inactive,inactive,inactive,inactive,inactive,inactive,inactive,inactive,inactive,inactive,inactive,inactive,inactive,inactive,inactive,inactive,inactive
NS(=O)(=O)c1ccc(Cl)c(S(N)(=O)=O)c1,inactive,inactive,inactive,inactive,inactive,inactive,inactive,inactive,inactive,inactive,inactive,inactive,inactive,inactive,inactive,inactive,inactive,inactive,inactive,inactive
O=S(=O)(O)c1ccc(O)cc1,inactive,inactive,inactive,inactive,inactive,inactive,inactive,inactive,inactive,inactive,inactive,inactive,inactive,inactive,inactive,inactive,inactive,inactive,inactive,inactive
CCOC(=O)c1ccc(N)cc1,inactive,inactive,inactive,inactive,inactive,inactive,inactive,inactive,inactive,inactive,inactive,inactive,inactive,inactive,inactive,inactive,inactive,inactive,inactive,inactive
